Among all 16,000 compounds or so, about 4,000 (25%) were called active. Roughly 26% stayed inconclusive and do not appear here. Not all results are given here. A number with no mark means an inactive call. The call rests on the fitted dose curve; in most records, active means well fitted curve in the direction sought with a large enough effect; inconclusive means small, poorly fitted or top-dose-only effect, or effect the other way; inactive means no such curve, though single readings can be large or run the other way.
On the % scale 0 is the no-effect control and ±100 the full control effect.

For the experiment, the target named is Cytochrome P450 2C9 (Homo sapiens) (UniProt P11712). As to the kind of experiment: Cytochrome panel assay with activity outcomes. As to conditions: recombinant CYP, pro-luciferin dealkylation, luminescence, p450-cyp2c9; series mostly up to 57.1 µM; activity, negative = inhibition: at the top concentration.
Sequence of Cytochrome P450 2C9 (Homo sapiens) (P11712 whole entry, looked up): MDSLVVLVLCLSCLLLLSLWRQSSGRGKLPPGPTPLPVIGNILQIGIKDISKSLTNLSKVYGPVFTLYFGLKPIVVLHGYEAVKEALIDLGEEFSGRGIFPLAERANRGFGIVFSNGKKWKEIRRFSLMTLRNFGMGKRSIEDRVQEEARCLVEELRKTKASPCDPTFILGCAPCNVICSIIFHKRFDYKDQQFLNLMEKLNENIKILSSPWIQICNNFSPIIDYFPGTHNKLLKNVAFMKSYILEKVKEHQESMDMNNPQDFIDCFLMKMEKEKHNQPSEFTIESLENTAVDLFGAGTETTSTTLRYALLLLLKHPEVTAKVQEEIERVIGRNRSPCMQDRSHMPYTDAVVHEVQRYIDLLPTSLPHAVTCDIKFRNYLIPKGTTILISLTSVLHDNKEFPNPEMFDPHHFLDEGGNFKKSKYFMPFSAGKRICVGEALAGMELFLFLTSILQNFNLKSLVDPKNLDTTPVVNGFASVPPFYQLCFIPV
As to `Cc1n[nH]c(=O)nc1NCc1ccccc1Cl`, the “activity, negative = inhibition” value was 22.6%.

Regarding `COc1cc(-c2nc3ccccn3c2/N=C/c2ccccc2)ccc1O`, the AC50 is 14.1 µM (active).

Consider `Cc1ccc(S(=O)(=O)N(CCCN2CCCC2=O)Cc2cc3c(C)ccc(C)c3[nH]c2=O)cc1`, for which the AC50 is 3.16 µM (active). For the compound `Cc1ccccc1OCCNc1ccc(C(F)(F)F)cc1[N+](=O)[O-]`, the AC50 is 3.55 µM (active). As to `O=C(CCN1C(=O)c2ccccc2C1=O)Oc1ccc2ccccc2c1`, the “activity, negative = inhibition” value is -2.31%. On to `COc1cc(-c2nnc(SCC(=O)Nc3ccc4c(c3)OCCO4)o2)cc(OC)c1OC`, for which the AC50 is 1.41 µM (active).

Consider `Cc1ccccc1-c1nc(NC2CC2)c2ccccc2n1`, for which the activity, negative = inhibition is 3.04% [at 2.29 µM]. With `Cc1cc(O)c(C(C)C)cc1CN1CCCCC1`, the activity, negative = inhibition was -3.21% [at 11.4 µM].

Take `COc1ccc2[nH]cc(CCNc3nc(-c4ccccc4OC)nc4ccccc34)c2c1`: the activity, negative = inhibition is -1.54% [at 2.29 µM]. Turning to `CCc1ccc(C(=O)N2CCC(c3nc4ccccc4s3)CC2)cc1`, the AC50 was 1.58 µM (active). Turning to `COCC(=O)N1CCC2(CC1)CCN(c1cccc(-c3ccccc3)c1)CC2`, the “activity, negative = inhibition” value is -12.7%. As for `Oc1ccccc1CNCc1ccccc1O`, the activity, negative = inhibition is -4.69% [at 11.4 µM]. For the compound `c1cncc(CNc2ncn[nH]2)c1`, the activity, negative = inhibition was -1.61% [at 11.4 µM]. On to `NCCCC(=O)O`, for which the “activity, negative = inhibition” value was -2.69%. On to `C=CCOC(=O)C1=C(C)NC(SCC(=O)OCC)=C(C#N)C1c1ccc(C)cc1` (configuration not stated), for which the AC50 is 7.94 µM (active). As for `O=c1c(O)c(-c2ccc(O)c(O)c2)oc2cc(O)cc(O)c12`, the “activity, negative = inhibition” value was -0.213%. Still for that read-out and setting: the figure for `CN(C)c1ccc(/C=N\NC(=O)c2cnc3ccccc3c2)cc1` is -6.78% [at 11.4 µM]; for `Cc1cc(C)c(NC(=O)C2CCCN2C)c(C)c1` (configuration not stated) it is 1.9%; for `Cc1occc1C(=O)NNC(=O)c1ccc(F)cc1` it is -15.1%. On to `COC(=O)CSc1ncc(OC)c(OC)n1`, for which the “activity, negative = inhibition” value was 6.45%.

`CC(=O)OC1COC(N2CCc3cc([N+](=O)[O-])ccc32)C(OC(C)=O)C1OC(C)=O` (configuration not stated): the AC50 was 0.891 µM (active). Regarding `O=C(c1ccc2c(c1)N(Cc1ccc(F)cc1)C(=O)CS2)N1CCOCC1`, the AC50 was 17.8 µM (active). Consider `CC1CCCN(C(=O)c2sc3cc([N+](=O)[O-])ccc3c2Cl)C1` (configuration not stated), for which the “activity, negative = inhibition” value was -13.6%. Take `ON(CCc1ccncc1)Cc1ccccc1`: the AC50 is 3.98 µM (active). On the same count and under the same terms, the result for `O=S(=O)(c1ccccc1)N1CCC2(CC1)CN(C(c1ccccc1)c1ccccc1)C2` reads 1 µM (active). On to `CCCCOc1cc(C(=O)NCCN(CC)CC)c2ccccc2n1`, for which the AC50 entry is “inactive”. Take `O=C1[C@H]2[C@H]3[C@H](O)[C@H](O)C/C(=N/OC[C@@H](O)COCc4ccco4)[C@@H]3CC[C@@H]2C(=O)N1C1CCCCC1`: the activity, negative = inhibition is -9.96% [at 11.4 µM]. Turning to `C=CCn1c(COc2ccccc2)nnc1SCC(=O)N/N=C/c1ccc(C)cc1`, the AC50 is 11.2 µM (active).

For the compound `Cn1cc(-c2nc3cnc(N4CCNCC4)nc3n(CCc3ccccc3)c2=O)c2ccccc21`, the AC50 is 10 µM (active). In the case of `O=C(OCCNC(=O)c1ccc2ccccc2n1)c1ccc(F)cc1`, the concentration at half-maximal activity (AC50) is 10 µM (active). In the case of `Cc1cc(C)cc(OCC(=O)NNC(=O)c2cc(C)[nH]n2)c1`, the concentration at half-maximal activity (AC50) is 28.2 µM (active). In the case of `C[C@@H](c1ccccc1)N1C(=O)[C@H]2[C@H]3[C@H](O)[C@H](O)C/C(=N/OCc4ccccc4)[C@H]3CC[C@@H]2C1=O`, the activity, negative = inhibition was -20.1% [at 11.4 µM]. As to `COc1ccc(OCCn2c(C)c(/C=N/n3cnnc3)c3ccccc32)cc1`, the AC50 is 0.316 µM (active). Still for that read-out and setting: the figure for `CC(C)C(=O)Nc1cc2c(cc1C(=O)c1ccccc1)OCCO2` is 8.91 µM (active); for `Cn1c(=O)cc(OCCCC(=O)N2CCN(c3ccccc3)CC2)c2ccccc21` it is 2.51 µM (active). For the compound `COc1ccc2c(c1)c(CC(=O)N1CCOCC1)c(C)n2C(=O)c1ccc(Cl)cc1`, the “activity, negative = inhibition” value was -18%.

As to `CN(C)c1ccc(-c2cncnc2NCc2ccccc2)cc1`, the “activity, negative = inhibition” value was -13.6% [at 2.29 µM].

As to `Cc1cccc(N2CCN(c3ccc(NC(=O)/C=C(/C(=O)O)c4ccccc4)cc3)CC2)c1`, the “activity, negative = inhibition” value was -27%. As to `COCCn1c(=O)c(-c2ccc(Cl)cc2)nc2cnc(Oc3ccccc3)nc21`, the AC50 is 7.94 µM (active). `O=C(N/N=C1/C[C@@H](O)[C@@H](O)[C@@H]2[C@H]3C(=O)N(c4ccc(F)cc4F)C(=O)[C@@H]3CC[C@H]12)OCc1ccccc1`: the activity, negative = inhibition was -11.6% [at 11.4 µM].

As to `CC(C)c1cc(C(F)(F)F)nc(NNc2nc(C(C)C)cc(C(F)(F)F)n2)n1`, the activity, negative = inhibition is -27.5% [at 11.4 µM]. On to `COCCn1c(=O)c(CCc2ccccc2)nc2cnc(Oc3ccc(OC)cc3)nc21`, for which the AC50 was 10 µM (active).

Consider `O=c1c(CCc2ccccc2)nc2cnc(Oc3cccc(Cl)c3)nc2n1C[C@H]1CCCO1`, for which the AC50 was 6.31 µM (active). As for `CC(=O)SCC[N+](C)(C)C`, the “activity, negative = inhibition” value was 9.28%. As for `O=C(O)CCCc1ccc2ccc3ccccc3c2c1`, the activity, negative = inhibition is 17.3% [at 11.4 µM].

For the compound `O=C(c1cnccn1)N1CCC2(CC1)CCN(C(c1ccccc1)c1ccccc1)CC2`, the “activity, negative = inhibition” value was 4.12%. Consider `O=C(COC(=O)c1cccc(S(=O)(=O)N2CCN(c3ccccc3)CC2)c1)NCc1ccco1`, for which the AC50 was 2.24 µM (active).

With `O=C(c1cc(-c2cccs2)on1)N1CCN(c2ccc(F)cc2)CC1`, the half-maximal activity concentration (AC50) is 1.58 µM (active). For `O=C(Cc1ccccc1)N/N=C/c1ccccc1OCc1ccc(Cl)cc1`, the AC50 was 7.94 µM (active). For `COc1ccc(/C=C2/S/C(=N/N=C3\CC4CCC3(C)C4(C)C)NC2=O)cc1` (configuration not stated), the AC50 was 8.91 µM (active). Turning to `CCNC(=O)COC(=O)c1cc(=O)[nH]c2ccccc12`, the “activity, negative = inhibition” value was 67.2%. As for `CCc1c(C(C)O)oc2ccc3c(C)cc(=O)oc3c12` (configuration not stated), the half-maximal activity concentration (AC50) was 7.94 µM (active). As for `C[N+](C)(C)c1ncnc2c1ncn2[C@@H]1CCCCO1`, the activity, negative = inhibition was 8.84% [at 11.4 µM]. Same read-out and setting: the figure for `CC(=O)c1cccc(NC=C2C(=O)OC3(CCCCC3)OC2=O)c1` is -14%. As to `Cc1cc(O)c(C(C)C)cc1C1(c2cc(C(C)C)c(O)cc2C)OC(=O)c2ccccc21`, the half-maximal activity concentration (AC50) was 0.316 µM (active).

In the case of `CC1(C)Cc2ccccc2C(NNC(=O)c2ccncc2)=N1`, the “activity, negative = inhibition” value was -14.2%. `CC1(C)CC(O)CC(C)(C)N1CC(O)COCCOc1ccc(Br)cc1` (configuration not stated): the “activity, negative = inhibition” value is 14.8%. Regarding `Cc1noc(C)c1COc1cccc(C(=O)OCC(=O)N2CC(=O)Nc3ccccc32)c1`, the AC50 is 3.55 µM (active). On to `Cc1ccc(C2NC(c3ccc(C)cc3)C(C)C(=NO)C2C)cc1` (configuration not stated), for which the AC50 is 6.31 µM (active). For `CN(C)CCn1nnnc1SCC1=C(C(=O)O)N2C(=O)[C@@H](NC(=O)Cc3csc(N)n3)[C@@H]2SC1`, the activity, negative = inhibition was -7.71% [at 25.6 µM]. Turning to `C[C@@H]1Cc2ccccc2N1NC(=O)c1ccc(Cl)c(S(N)=O)c1` (some centres not stated), the activity, negative = inhibition was -4.47% [at 25.6 µM].

`Clc1ccccc1-c1nc(-c2ccncc2)no1`: the activity, negative = inhibition is -19.4% [at 11.4 µM]. The same measure, in the same setting: the result for `COc1ccc(CNc2ncnc3ccc(-c4ccc(C(=O)N(C)C)cc4)cc23)c(OC)c1` reads 1.99% [at 2.29 µM]; that for `CC(=O)CC(=O)Nc1ccc2ccccc2c1`, 21.1% [at 11.4 µM]; that for `OC[C@@H](O)COc1cccc2ccccc12`, -24.2%. Same read-out and setting: the result for `CCN1CCN(CCCNC(=O)c2cc3cc4ccc(OC)cc4nc3o2)CC1` reads 6.59%. As to `C=CCNC(=O)c1csc(-c2ccccc2)n1`, the AC50 was 15.8 µM (active).

`CSc1nncc(/C(C)=N\Nc2ccccc2)n1`: the AC50 is 4.47 µM (active).

In the case of `Cc1ccc(S(=O)(=O)N[C@@H](CCc2ccccc2)CC(=O)C(C)(C)C)cc1`, the AC50 was 3.98 µM (active). With `O=C(NCCN1CCCC1)C1(S(=O)(=O)c2ccc(Cl)cc2)CC1`, the “activity, negative = inhibition” value was -14.8%.

For the compound `Nc1nc(SCc2ccc([N+](=O)[O-])cc2)c2ncn([C@@H]3O[C@@H](CO)[C@@H](O)[C@H]3O)c2n1`, the “activity, negative = inhibition” value was 13.2%. Consider `COCCNc1nc(-c2ccccc2C(F)(F)F)nc2ccccc12`, for which the activity, negative = inhibition is -9.26% [at 2.29 µM]. For the compound `Cn1cccc1C(=O)N1CCC2(CC1)CCN(c1ccc(-c3ccccc3)cc1)CC2`, the “activity, negative = inhibition” value was -18.2%. Same read-out and setting: the figure for `O=S(=O)(O)[C@@H](c1ccccc1)[C@@H](O)c1ccccc1` is 3.25% [at 11.4 µM].

Regarding `CCOC(=O)C1CCCN(C(=O)CSCc2ccccc2)C1` (configuration not stated), the AC50 is 10 µM (active).

`CCC(C)NC(=O)Cn1cnc2sc(C)cc2c1=O` (configuration not stated): the “activity, negative = inhibition” value was -1.84%. On the same count and under the same terms, the figure for `COc1ncc2nc(CCc3ccccc3)c(=O)n(CCC#N)c2n1` is -25.7%; for `COc1ccccc1CN1CC[C@@]2(CCCN(S(C)(=O)=O)C2)C1` it is 6.39%. With `c1nc(NCCc2cnc[nH]2)c2[nH]cnc2n1`, the “activity, negative = inhibition” value was -20.1% [at 11.4 µM].

Regarding `CCn1c2ccccc2c2cc(NS(=O)(=O)c3ccccc3C)ccc21`, the AC50 is 0.891 µM (active). In the case of `Clc1ccccc1-c1nc(NC2CCNCC2)c2ccccc2n1`, the “activity, negative = inhibition” value was 2.89% [at 2.29 µM]. As for `COC(=O)c1cc(-c2ccccc2)sc1NC(=O)CN1C(=O)c2ccccc2C1=O`, the AC50 is 2.82 µM (active). `COCCn1c(=O)c(-c2ccc(F)cc2)nc2cncnc21`: the “activity, negative = inhibition” value was -8.81%. Regarding `[O-][N+]1(CC[N+]2([O-])CCCCC2)CCCCC1`, the “activity, negative = inhibition” value is -6.33% [at 11.4 µM]. For `Cc1cc(C)c(C#N)c(Oc2ccccc2)n1`, the “activity, negative = inhibition” value was -26.3%. Turning to `CC(C)(C)n1nnnc1C(c1cccnc1)N(Cc1ccccc1)Cc1ccco1` (configuration not stated), the AC50 is 3.98 µM (active). Regarding `OCCCN=C1CCCCC1`, the “activity, negative = inhibition” value was -11% [at 11.4 µM]. The same measure, in the same setting: the result for `CN(C)C(=O)c1ccc(-c2nc(Nc3ccncc3)c3ccccc3n2)cc1` reads -8.55% [at 2.29 µM]. Take `CCn1c(=O)cc(OCC(=O)Nc2cccnc2)c2ccccc21`: the AC50 was 15.8 µM (active). On to `CCCc1ccc(-c2cc(C(=O)NN3CCOCC3)c3ccccc3n2)cc1`, for which the AC50 was 2.51 µM (active). As to `O=C(c1ccco1)N1CCC[C@@]2(CCN(c3ccccc3)C2)C1`, the “activity, negative = inhibition” value is -10.5%.

For the compound `COc1ccccc1CCn1c(=O)c(-c2ccc(F)cc2)nc2cncnc21`, the half-maximal activity concentration (AC50) was 3.98 µM (active).

In general, AC50 refers to the midpoint of the concentration-response curve, whichever way the signal moves.

The values are drawn from PubChem BioAssay AID1851 (National Center for Advancing Translational Sciences (NCATS), 2009).
